# About 2,200 (0.71%) of roughly 310,000 compounds showed an effect of 50% or more. Effects have a minus sign here. Shown is part of a subset that was picked to be rich in strong results.
# Target: human ether-à-go-go-related gene (hERG) potassium channel (human, UniProt Q12809)
# Assay: primary screen, population patch clamp on CHO cells stably expressing hERG; higher = less effect of the substance
# Chain of human ether-à-go-go-related gene (hERG) potassium channel (Q12809 whole entry, looked up): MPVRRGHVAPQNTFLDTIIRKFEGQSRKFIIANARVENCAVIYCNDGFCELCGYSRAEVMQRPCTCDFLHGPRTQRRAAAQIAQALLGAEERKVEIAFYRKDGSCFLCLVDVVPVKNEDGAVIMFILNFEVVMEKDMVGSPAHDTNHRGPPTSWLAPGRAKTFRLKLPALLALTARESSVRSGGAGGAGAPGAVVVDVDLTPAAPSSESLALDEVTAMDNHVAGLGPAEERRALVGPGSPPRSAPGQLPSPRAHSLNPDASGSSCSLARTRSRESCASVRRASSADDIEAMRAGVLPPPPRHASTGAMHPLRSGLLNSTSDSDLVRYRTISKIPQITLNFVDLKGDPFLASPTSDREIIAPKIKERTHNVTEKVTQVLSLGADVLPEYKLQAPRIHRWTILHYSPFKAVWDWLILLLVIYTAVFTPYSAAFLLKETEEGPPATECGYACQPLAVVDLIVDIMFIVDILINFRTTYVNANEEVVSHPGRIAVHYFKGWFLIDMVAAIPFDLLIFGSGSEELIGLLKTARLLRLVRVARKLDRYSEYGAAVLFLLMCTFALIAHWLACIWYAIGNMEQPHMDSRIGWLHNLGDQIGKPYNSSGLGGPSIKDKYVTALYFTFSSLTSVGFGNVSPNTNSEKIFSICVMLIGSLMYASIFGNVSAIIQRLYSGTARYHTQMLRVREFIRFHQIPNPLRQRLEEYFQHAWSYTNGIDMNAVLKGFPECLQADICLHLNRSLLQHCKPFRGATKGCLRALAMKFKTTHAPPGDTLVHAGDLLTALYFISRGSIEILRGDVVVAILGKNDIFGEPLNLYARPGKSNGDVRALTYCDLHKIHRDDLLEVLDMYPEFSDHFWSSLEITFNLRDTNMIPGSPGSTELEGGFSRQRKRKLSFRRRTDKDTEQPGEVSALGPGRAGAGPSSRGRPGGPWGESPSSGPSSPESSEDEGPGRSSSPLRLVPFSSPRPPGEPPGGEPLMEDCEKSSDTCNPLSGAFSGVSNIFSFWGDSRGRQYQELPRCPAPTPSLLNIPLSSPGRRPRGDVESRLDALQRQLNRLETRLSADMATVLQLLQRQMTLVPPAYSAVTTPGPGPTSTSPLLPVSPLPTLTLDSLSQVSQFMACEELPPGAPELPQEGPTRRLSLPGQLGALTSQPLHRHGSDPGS
row,Compound,"hERG current change (%, negative = inhibition) at 1uM"
1,CCOC(=O)c1c(CSc2ccccc2)n(C)c2cc(Br)c(O)c(CN(C)C)c12,-3.17%
2,Cc1nccc2c1[nH]c1ccccc12,10.2%
3,COc1ccc(CCn2c(=N)c(C(=O)N3CCN(C)CC3)cc3c(=O)n4ccccc4nc32)cc1,-2.76%
4,Cc1ccccc1N=C/C=C1\N(C)c2ccccc2C1(C)C,-51.2%
5,CC(C(=O)NC(=O)NC1CCCCC1)N(C)CC(=O)Nc1ccc(F)c(F)c1F (stereo not shown),12.1%
6,O=C(COc1ccc2ccccc2c1)N1CCN(Cc2ccncc2)CC1.O=C(O)C(=O)O,-14.8%
7,CSCCC(NC(=O)c1cc(C(C)(C)C)oc1C)C(=O)O (stereo not shown),15.6%
8,O=C(c1cccc(C(F)(F)F)c1)N1CCN(S(=O)(=O)c2ccc(Cl)s2)CC1,3.68%
9,C=CCS(=O)(=O)N1CCCC(C(=O)c2cccc(Cl)c2)C1 (stereo not shown),14.2%
10,Cc1nc(N)nc(SCc2ccc([N+](=O)[O-])cc2)c1N,-70.8%
11,O=C(O)C(=O)O.O=[N+]([O-])c1ccc(S(=O)(=O)N2CCN(Cc3ccco3)CC2)cc1,18.9%
12,Cn1c(SCc2ccc(C#N)cc2)nnc1-c1ccncc1,6.61%
13,Cn1c(SCC(=O)NCCc2ccccc2)ncc(C(=O)Nc2ccc(F)cc2)c1=O,12.5%
14,CCCCCn1c(CCCNC(=O)CC)nc2ccccc21,-52.3%
15,COc1cc2c(cc1OC)CN(c1nc(CN3CCCC3)nc3sc(C)c(C)c13)CC2,-22.9%
16,Cc1ccc(NC(=O)CN2CCC(C(=O)c3ccc(F)cc3)CC2)cc1,-50.1%
17,O=C(c1cc2ccccc2oc1=O)N1CCN(C(=O)C2CCCO2)CC1 (stereo not shown),4.25%
18,O=C(COc1ccc(-n2ccnc2)cc1)Nc1cccc(F)c1,-13%
19,CCOC(=O)c1ccc(NC(=O)Nc2cccc(C)n2)cc1,10%
20,Cc1sc2nc(CN3CCCC3)nc(N3CCN(S(=O)(=O)c4ccccc4)CC3)c2c1C,-19.4%
21,CC(C)N(C)C1CCN(C(=O)Nc2ccc(Cl)c(Cl)c2)CC1,-19.5%
22,COCCN(CC1CCCN(C2Cc3ccccc3C2)C1)C(=O)CCSC (stereo not shown),-4.27%

row,Compound,"hERG current change (%, negative = inhibition) at 1uM"
1,Br.N=c1n(CCN2CCOCC2)c2ccccc2n1CC(=O)c1ccc(Cl)c(Cl)c1,-69.1%
2,COc1ccc(CCNC(=O)c2cc3c(=O)n4ccccc4nc3n(CCN3CCOCC3)c2=N)cc1,-82%
3,O=C(O)CCN1C(=O)c2ccccc2C1=O,19.2%
4,Cc1ccc(OCCCC(=O)Nc2ccc(S(N)(=O)=O)cc2)cc1,9.66%
5,Cc1cc(Cl)c2oc(C(=O)N3CCN(c4cccc(C)n4)CC3)c(C)c2c1,14%
6,CCOC(=O)Cc1nnc(NC(=O)c2ccco2)s1,5.45%
7,COc1ccc(-c2csc(NC(=O)CN3C(=O)NC4(CCCC4)C3=O)n2)cc1,1.42%
8,Cc1ccn2c(=O)nc(SCC(=O)N3CCCCCC3)nc2c1,19.6%
9,COc1ccc(N2CCN(C(=O)c3ccc4c(=O)n(Cc5ccc6c(c5)OCO6)c(=O)[nH]c4c3)CC2)cc1,25%
10,CCCn1c(=N)n(CC(O)COc2ccc(C)cc2)c2ccccc21.Cl (stereo not shown),-68%
11,O=C(CCOc1ccccc1)Nc1ccnn1C1CCN(Cc2ccccc2)CC1,2%
12,CC(=O)N(C)c1ccc(NC(=O)Nc2ccc(Cl)cc2)cc1,8.67%
13,CCOc1ccccc1CN1CCN(Cc2nc3ccccc3s2)CC1CCO (stereo not shown),-67.7%
14,CN(C)Cc1ccc(-c2nc3cccc4c3n2CCNC4=O)cc1,-0.249%
15,COc1ccc(-c2csc(N(CCCN(C)C)C(=O)c3ccc(C)cc3)n2)cc1.Cl,-17.2%
16,CCCCN(Cc1ccccc1)C1CCN(Cc2ccccc2)CC1,-14.5%
17,COc1cc(C)ccc1OCCCOc1ccccc1Br,12.3%
18,Cc1cccc(NC(=O)CN2CCN(C(=O)C3CCN(C(=O)/C=C/c4ccccc4)CC3)CC2)c1C,-56.6%
19,CCN1CCN(c2cc(C)c3cc(NC(=S)N(C)Cc4ccccc4)ccc3n2)CC1,-56.7%
20,CN1CCN(c2ccc(S(=O)(=O)N3CCCCC3)cc2NC(=O)Cc2ccc(Cl)cc2)CC1,-50.6%
21,CCOc1ccc(CN2CCN(Cc3[nH]c4ccccc4c3C)CC2CCO)cc1 (stereo not shown),-75.2%
22,COc1cccc(-c2nnc(-c3ccco3)o2)c1,14.6%

row,Compound,"hERG current change (%, negative = inhibition) at 1uM"
1,O=C(Nc1ccc(Cl)cc1)N(CCCN1CCOCC1)Cc1cccs1,-55%
2,O=C(CN1CCN(C(=O)C2CCC2)CC1)Nc1ccc(F)cc1,-27.3%
3,COc1ccc(N2CCN(Cc3oc(CO)cc(=O)c3O)CC2)cc1,2.29%
4,O=[N+]([O-])c1ccc(N2CCN(C(=S)Nc3ccccc3)CC2)cc1,5.2%
5,Cc1ccc(Nc2nc(N)nc(CN3CCCCCC3)n2)cc1,-45.2%
6,O=C(CCN1C(=O)C2C3CCC(C3)C2C1=O)Nc1cccc(Cl)c1 (stereo not shown),4.67%
7,Clc1ccc2nc(C3CCN(Cc4nnnn4C4CCCCC4)CC3)[nH]c2c1,-16.2%
8,CCCCN=C(C)C1=C(O)CSC1=O,15.8%
9,Brc1ccc(-[n+]2c(-c3ccccc3)cc(-c3ccccc3)cc2-c2ccccc2)cc1.[O-][Cl+3]([O-])([O-])[O-],-18.7%
10,CCCCOc1ccc(NC(=O)CN2CCN(Cc3ccccc3)CC2)cc1,1.72%
11,CCOc1cccc(CN2CCC(n3nccc3NC(=O)CCCc3ccccc3)CC2)c1,9.19%
12,CCOP1(=S)Oc2cc3c(cc2C(C(=O)OC)(C(F)(F)F)O1)OCO3 (stereo not shown),5.27%
13,O=C1N(Cc2cccc(Cl)c2)C[C@@H]2C[C@@H](c3ccccn3)N3CCC[C@@]123,7.23%
14,O=C(CCCc1ccccc1)NCc1ccc2c(c1)OCO2,8.58%
15,CCOC(=O)C1(CCc2ccccc2)CCN(C(=O)C2CCOCC2)CC1,-21.2%
16,Cc1cccn2c(=O)c3cc(C(=O)NCc4ccco4)c(=N)n(C(C)C)c3nc12,-84.9%
17,O=C(c1cccc([N+](=O)[O-])c1)N1CCN(C(=O)c2ccco2)CC1,0.101%
18,CC(C)Oc1cccc(C(=O)C2CCCN(Cc3cccn3-c3cccnc3)C2)c1 (stereo not shown),12.4%
19,CN(CC1CCCN(CCc2ccc(Cl)cc2)C1)C(=O)c1ccco1 (stereo not shown),11.1%
20,O=C(CN1C(=O)/C(=C/c2ccccc2)SC1=S)Nc1cccnc1,9.4%
21,COc1ccc(-n2c(SCC(=O)Nc3ccccc3)nnc2-c2ccoc2C)cc1,11.7%
22,Cc1ccc(S(=O)(=O)N2CCC(C(=O)N3CCC3)CC2)cc1,11.3%

row,Compound,"hERG current change (%, negative = inhibition) at 1uM"
1,Cc1cnc(CN(C)C(=O)CC2C(=O)NCCN2Cc2cccc(F)c2F)[nH]1 (stereo not shown),11.2%
2,CCOCCCn1c(=NC(=O)c2ccc(OC)c(OC)c2)c(C#N)cc2c(=O)n3cccc(C)c3nc21,-11%
3,Cc1cccc(OCC(O)CN2CCN(CCN3C(=O)c4cccc5cccc(c45)C3=O)CC2)c1C (stereo not shown),15.1%
4,CCN(CC(=O)NCc1cccs1)C(=O)c1ccc(-c2cccc(C(F)(F)F)c2)o1,-57.4%
5,CCOC(=O)C1(CCCc2ccccc2)CCN(Cc2nccn2CC)CC1,-45.8%
6,CCC1CCCCN1CC(=O)c1c(C)[nH]c2ccc(OC)cc12 (stereo not shown),-5.25%
7,CCCN(CCC)CCCNC(=O)c1cn(CC)c2ccc(S(=O)(=O)N3CCc4ccccc4C3)cc2c1=O,-47.9%
8,N=c1c(C(=O)NCc2ccccc2)cc2c(=O)n3ccccc3nc2n1CCCN1CCOCC1,-80.7%
9,CCn1c(CNC(=O)c2ccc(OC)c(OC)c2)nnc1SCC(=O)Nc1ccc(OC)cc1,6.99%
10,Cc1ccc2c(c1)NC(=O)C(CC(=O)NCCCN1CCCCC1)O2 (stereo not shown),6.37%
11,CCCCN(C(=O)c1ccc(Cl)cc1)C1CC2CCC(C1)N2C.Cl (stereo not shown),-15.6%
12,N=c1c2c(ncn1CCCO)Oc1cc(O)ccc1C2c1ccccc1 (stereo not shown),0.259%
13,CCCCN(C(=O)COC(=O)c1ccc(C=O)cc1)c1c(N)n(CCC)c(=O)[nH]c1=O,11%
14,COc1ccc(C(=O)N/C(=C\c2ccco2)C(=O)NCCCn2ccnc2)cc1,-0.883%
15,COC(=O)c1ccsc1NC(=O)CN1CCN(Cc2ccc3c(c2)OCO3)CC1,-59.7%
16,CCCCC(=O)O[C@]1(C(=O)CO)CC[C@H]2[C@@H]3CCC4=CC(=O)CC[C@]4(C)[C@H]3[C@@H](O)C[C@@]21C,11.4%
17,O=C(/C=C/c1ccccc1)N(c1ccccn1)C1CCCCC1,3.14%
18,O=C(Nc1cccc(Cl)c1)NC1CCS(=O)(=O)C1 (stereo not shown),12.9%
19,CCOC(=O)c1oc2ccccc2c1NC(=O)COc1cccc(OC)c1,14.2%

# — PMC4336329 (PLoS ONE, 2015)
